Measurements taken from PubChem BioAssay.
Active and inactive are the calls of the source. Unless noted, the rule behind the calls is not given here.

Columns and labels:
[1] = system: Wnt5a (protein binding on small-molecule microarray); assay: small molecules binding Wnt5a protein – biophysical, small-molecule microarray, 635/667 nm fluorescence, primary screen (AID 1142); conditions: 635 nm fluorescence, higher = more signal;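 note: fluorescence read at 667 nm with signal to noise per printed feature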
[2] = ATP-based viability of Huh7 replicon cells – cell-based, CellTiter-Glo luminescence, basal, 48 h, cytotoxicity control for HCV replication inhibitor project, primary screen (AID 1143); conditions: higher = more signal, called active from +8 up or from −8 down;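 note: Huh7 hepatoma cells carrying a hepatitis C replication reporter with no stimulus; test concentration not given here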
[3] = Pseudomonas biofilm growth suppression – PAO1 strain, BacTiter-Glo luminescence, LB-PBS, primary screen (AID 1144); conditions: P. aeruginosa PAO1 biofilm, 12 h, higher = more signal
[4] = basal CRE-LacZ reporter activity in PC12 – cell-based, unstimulated, primary screen (AID 1145); conditions: no forskolin, luminescence, 4.5 h, higher = more signal, called active from +8 up or from −8 down
[5] = forskolin-driven CRE-LacZ activity in PC12 – cell-based, CRE-LacZ reporter, forskolin-stimulated, primary screen (AID 1146); conditions: luminescence, 4.5 h, higher = more signal, called active from +8 up or from −8 down;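 note: PC12 cells with 6xCRE LacZ reporter stimulated by forskolin 10 µM; beta-galactosidase reporter signal reflecting CREB driven transcription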
[6] = biological target: Streptavidin (Streptomyces avidinii) (UniProt P22629); assay: compounds binding control protein streptavidin – biophysical, small-molecule microarray, 635/667 nm fluorescence, artefact control for SMM compound annotation, primary screen (AID 1147); conditions: higher = more signal;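 note: signal reflects streptavidin binding to arrayed compounds as a control protein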
[7] = probe aInhba binding on compound microarray – biochemical, small-molecule microarray, 635/667 nm fluorescence, primary screen (AID 1148); conditions: higher = more signal;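 note: score merges 667nm spot fluorescence with signal-to-noise for antibody binding to printed compounds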
[8] = biological target: Torsin-1A (Homo sapiens) (UniProt O14656); assay: TOR1A wild-type binding on microarray – cell lysate, small-molecule microarray, lysate, 635/667 nm, primary screen (AID 1149); conditions: COS7 hTOR1A-WT lysate, 635 nm fluorescence, higher = more signal
[9] = biological target: Torsin-1A (Homo sapiens) (UniProt O14656); assay: torsin A mutant lysate binding on microarrays – cell lysate, small-molecule microarray, COS7 lysate, 635/667 nm fluorescence, primary screen (AID 1150); conditions: COS7 hTOR1A mutant lysate, 635 nm fluorescence, higher = more signal;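 note: score pools 667 nm emission and signal to noise measuring lysate protein binding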
[10] = system: Sonic hedgehog protein (Shh); assay: Sonic hedgehog microarray binding compounds – biochemical, small-molecule microarray, 635/667 nm fluorescence, primary screen (AID 1151); conditions: 635 nm fluorescence, higher = more signal;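 note: Shh protein binding to compounds spotted on small-molecule microarray slides; score combines spot fluorescence intensity with signal-to-noise across triplicate slides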

Sequence of Streptavidin (Streptomyces avidinii) (P22629 whole entry, looked up): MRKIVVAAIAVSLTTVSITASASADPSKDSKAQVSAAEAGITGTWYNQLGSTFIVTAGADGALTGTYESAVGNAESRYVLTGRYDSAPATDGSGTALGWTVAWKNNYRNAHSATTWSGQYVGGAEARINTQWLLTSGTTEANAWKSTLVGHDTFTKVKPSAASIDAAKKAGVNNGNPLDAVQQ
Sequence of Torsin-1A (Homo sapiens) (O14656 whole entry, looked up): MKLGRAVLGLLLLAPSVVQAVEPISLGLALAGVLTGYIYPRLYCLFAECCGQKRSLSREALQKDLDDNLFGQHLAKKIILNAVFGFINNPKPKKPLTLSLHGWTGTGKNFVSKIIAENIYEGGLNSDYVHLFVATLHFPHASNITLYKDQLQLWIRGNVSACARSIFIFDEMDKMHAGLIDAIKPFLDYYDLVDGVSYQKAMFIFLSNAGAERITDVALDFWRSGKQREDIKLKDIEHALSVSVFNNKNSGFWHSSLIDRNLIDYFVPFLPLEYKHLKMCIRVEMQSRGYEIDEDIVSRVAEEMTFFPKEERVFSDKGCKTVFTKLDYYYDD

| SMILES | composite z-score [1] | z-score [2] | z-score [3] | z-score [4] | z-score [5] | composite z-score [6] | composite z-score [7] | composite z-score [8] | composite z-score [9] | composite z-score [10] |
| --- | --- | --- | --- | --- | --- | --- | --- | --- | --- | --- |
| Cc1ccc(S[C@]2(C(=O)NCC(C)C)CC(=O)N(Cc3ccccc3Cl)[C@@H]2c2ccc(CO)cc2)cc1 | -0.343 | 0.554 (inactive) | 1.15 (inactive) | 0.118 (inactive) | -0.227 (inactive) | -1.67 | -0.331 | -0.326 | 0.961 | -1.18 |
| COC(=O)[C@@]1(Cc2ccccc2N=[N+]=[N-])COC(c2ccc(OCCCO)cc2)=N1 | 0.193 | -2.44 (inactive) | 0.335 (inactive) | 0.675 (inactive) | 1.68 (inactive) | 0.175 | -0.0639 | 0.678 | 1.17 | -0.0614 |
| O=c1cccc(C=Cc2ccccc2)o1 | -0.276 | -0.273 (inactive) | -0.544 (inactive) | -0.676 (inactive) | 0.801 (inactive) | -0.532 | 0.144 | -0.994 | -0.711 | -0.604 |
| O=C/C=C/c1ccc2c(c1)OCO2 | 0.0218 | -1.95 (inactive) | -1.39 (inactive) | -0.491 (inactive) | 0.106 (inactive) | -0.142 | -0.0509 | 0.219 | 0.0622 | 0.504 |
| COc1ccc(C(=O)Nc2cccc(CN3C(=O)[C@]4(O[C@H](CC(=O)N5CCC[C@H]5CO)[C@@H]([Si](C)(C)c5ccc(OC)cc5)[C@@H]4C)c4ccccc43)c2)cc1 | 0.278 | -5.56 (inactive) | 1.16 (inactive) | 0.105 (inactive) | -0.748 (inactive) | -0.349 | -0.15 | 0.421 | 0.812 | 1.79 |
| COC(=O)[C@@]1(Cc2ccc(F)cc2)[C@H]2c3cc(C(=O)N4CCCC4)n(Cc4cccc5ccccc45)c3C[C@H]2CN1C(=O)c1ccccc1 | 0.255 | -1.8 (inactive) | 0.233 (inactive) | 0.397 (inactive) | 0.422 (inactive) | 0.95 | 0.434 | 0.341 | -0.0286 | -0.408 |
| C=CC[C@@]1(C(=O)NCC(O)CO)N=C(c2ccc(OCCCO)cc2)O[C@@H]1c1ccccc1N=[N+]=[N-] (stereo not given in full) | 0.147 | -4.04 (inactive) | -0.281 (inactive) | 0.573 (inactive) | -0.815 (inactive) | 1.02 | 0.246 | 1.4 | 1.48 | -0.0776 |
| COCCCNC(=O)[C@@]1(c2ccc([N+](=O)[O-])cc2)CC(=O)N(CC23CC4CC(CC(C4)C2)C3)[C@@H]1c1ccc(CO)cc1 | 0.459 | -4.39 (inactive) | -1.51 (inactive) | -0.179 (inactive) | -0.284 (inactive) | 0.0765 | -0.0018 | 1.02 | 0.894 | 2.13 |
| NC(=O)NCC#Cc1ccc2c(c1)[C@]1(C(=O)N2)[C@H](C(=O)NC[C@H](O)c2ccccc2)[C@H]2C(=O)O[C@H](c3ccccc3)[C@H](c3ccccc3)N2[C@@H]1c1ccc(O)cc1 | 0.545 | 0.525 (inactive) | -0.846 (inactive) | -0.465 (inactive) | -0.467 (inactive) | 1.34 | 0.529 | 0.325 | 0.816 | 1.02 |
| CN1CCC(CCCO)=CC1c1ccc(CN2CCCC2)cc1 (stereo not given) | 0.958 | -0.428 (inactive) | -0.692 (inactive) | -0.974 (inactive) | 0.239 (inactive) | 0.825 | 0.0096 | 3.12 | 2.86 | 2.08 |
| O=C1O[C@@H](c2ccccc2)[C@@H](c2ccccc2)N2[C@@H](c3ccc(O)cc3)[C@]3(C(=O)Nc4ccc(C#CC5(O)CCCCCC5)cc43)[C@@H](C(=O)N3CCCCCCC3)[C@H]12 | 1.74 | -2.41 (inactive) | -1.55 (inactive) | 0.362 (inactive) | -0.981 (inactive) | 3.13 | 1.67 | 2.71 | 2.35 | 2.27 |
| CC(C)NC(=O)[C@@H]1c2ccccc2C(=O)N(Cc2ccccc2)[C@H]1c1ccc(CO)cc1 | -0.0365 | -0.0084 (inactive) | -0.0818 (inactive) | 0.0279 (inactive) | 0.669 (inactive) | -0.501 | 0.0345 | -0.124 | -0.744 | 0.495 |
| CC1CC/C=C\[C@H]2OC34C=CCN(Cc5ccccc5)C(=O)[C@H]3N(CCCCCO)C(=O)[C@@H]4C2C(=O)O1 (stereo not given in full) | 0.008 | 0.398 (inactive) | 1.96 (inactive) | 1 (inactive) | 0.424 (inactive) | -0.966 | -0.242 | -1.17 | -1.4 | -0.829 |
| O=C/C=C/c1ccc(Cl)cc1 | 0.268 | -2.45 (inactive) | -0.421 (inactive) | -0.258 (inactive) | 0.716 (inactive) | -0.359 | -0.179 | -1.01 | -0.786 | -0.823 |
| CCOC(=O)C[C@H]1[C@H](OC(=O)c2ccc(C(=O)c3ccccc3)cc2)[C@@H](NC(=O)C2CCCCC2)c2cc(OCCCO)ccc2N1C(=O)c1ccccc1 | 0.177 | -0.361 (inactive) | 0.441 (inactive) | 2.06 (inactive) | -0.0298 (inactive) | 0.767 | 0.58 | 0.342 | 0.358 | 1.31 |
